The source of these data is PubChem BioAssay (EPA / NIEHS).

SMILES strings stand for the structures. The source made the active and inactive calls. How the source made its calls: active means hit-call score of the fitted dose curve at least 0.9, where 1 is the maximum; inactive means score below 0.9.

In general, AC50 refers to the concentration giving half of the maximal activity seen.

A short description of assay [1]: BSK_hDFCGF_Proliferation: Cell Proliferation Assessment in the BioMAP Diversity Plus: hDFCGF Assay (AID 2283059).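 Further: curves fitted for both rise and fall of signal versus DMSO baseline.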 The following applies: primary human foreskin fibroblasts. In short, it runs like this: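 Sub-confluent human foreskin fibroblast cultures receive test chemical […]. Relative cell number is quantified by sulforhodamine B staining (0.1%, after 10% TCA fixation) at 560 nm, with bidirectional fitting referenced to DMSO.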

Read-out in assay [2]: Macrophage colony-stimulating factor (MCSF), CSF1 (gene 1435)
In words: BSK_hDFCGF_MCSF: BioMAP Diversity Plus: hDFCGF Assay for Macrophage colony-stimulating factor (MCSF) Biomarker Activity (AID 2283060). The following applies: primary human foreskin fibroblasts; actives raise or lower the signal. In short, it runs like this: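 Human foreskin primary fibroblasts were treated with test chemical for 24 h, and M-CSF was then measured by ELISA. Data were fitted bidirectionally against DMSO as the negative control and activity baseline.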

The nature of assay [3]: BSK_hDFCGF_SRB: Viability Assessment in the BioMAP Diversity Plus: hDFCGF Assay (AID 2283061).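 Further: cells exposed to compound for 24 h before the read.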 The note with it: primary human foreskin fibroblasts. In short, it runs like this: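 Human foreskin primary fibroblasts were treated with compound and assessed 24 h after dosing. Total protein was measured by sulforhodamine B staining (0.1% SRB after 10% TCA fixation, 560 nm read) as a cytotoxicity marker, with bidirectional fitting against DMSO baseline.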

Read-out in assay [4]: TIMP metallopeptidase inhibitor 1 (TIMP1), TIMP1 (gene 7076)
In words: BSK_hDFCGF_TIMP1: BioMAP Diversity Plus: hDFCGF Assay for TIMP metallopeptidase inhibitor 1 (TIMP1) Biomarker Activity (AID 2283062). The note with it: primary human foreskin fibroblasts; actives raise or lower the signal. In short, it runs like this:
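Primary human foreskin fibroblasts in the hDFCGF system were dosed with compound for 24 h, then TIMP-1 was measured by ELISA. Activity was fitted bidirectionally relative to DMSO control; parallel SRB staining assessed cytotoxicity.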

Read-out in assay [5]: Monokine induced gamma interferon (MIG), CXCL9 (gene 4283)
Nature of the assay: BSK_hDFCGF_MIG: BioMAP Diversity Plus: hDFCGF Assay for Monokine induced gamma interferon (MIG) Biomarker Activity (AID 2283063). The note with it: primary human foreskin fibroblasts; actives raise or lower the signal. The procedure, abridged: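 ELISA read-out of MIG from primary human dermal fibroblasts 24 h post-dosing. Gain or loss of signal fitted bidirectionally, DMSO as baseline.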

Read-out in assay [6]: Vascular cell adhesion molecule 1 (VCAM1), VCAM1 (gene 7412)
Nature of the assay: BSK_hDFCGF_VCAM1: BioMAP Diversity Plus: hDFCGF Assay for Vascular cell adhesion molecule 1 (VCAM1) Biomarker Activity (AID 2283065).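 On AC50: VCAM-1 protein level quantified by ELISA after 24 h chemical exposure.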 The following applies: primary human foreskin fibroblasts; actives raise or lower the signal. The procedure, abridged:
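Primary human foreskin fibroblasts (hDFCGF system) were dosed with chemical and VCAM-1 was measured by ELISA 24 h later. Bidirectional curve fitting used DMSO as negative control and activity baseline.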

Read-out in assay [7]: Plasminogen activator inhibitor-1 (PAI1), SERPINE1 (gene 5054)
In words: BSK_hDFCGF_PAI1: BioMAP Diversity Plus: hDFCGF Assay for Plasminogen activator inhibitor-1 (PAI1) Biomarker Activity (AID 2283066). The following applies: primary human foreskin fibroblasts; actives raise or lower the signal. The procedure, abridged:
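Human foreskin fibroblast primary cells, 24 h chemical exposure; PAI-1 measured by ELISA. Bidirectional fitting relative to DMSO; parallel cultures stained with SRB for total protein to flag overt cytotoxicity.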

Read-out in assay [8]: Intercellular Adhesion Molecule 1 (ICAM1), ICAM1 (gene 3383)
Nature of the assay: BSK_KF3CT_ICAM1: BioMAP Diversity Plus: KF3CT Assay for Intercellular Adhesion Molecule 1 (ICAM1) Biomarker Activity (AID 2283067). The following applies: primary human keratinocytes with fibroblasts; actives raise or lower the signal. The procedure, abridged: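 Human keratinocyte plus foreskin fibroblast primary co-culture was exposed to chemical for 24 h. ICAM-1 was then quantified by ELISA, and the data were fit bidirectionally against DMSO as the negative control and baseline.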

Read-out in assay [9]: Interferon-gamma inducible Protein 10 (IP10), CXCL10 (gene 3627)
In words: BSK_KF3CT_IP10: BioMAP Diversity Plus: KF3CT Assay for Interferon-gamma inducible Protein 10 (IP10) Biomarker Activity (AID 2283068). The following applies: primary human keratinocytes with fibroblasts; actives raise or lower the signal. The procedure, abridged:
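ELISA read-out of IP-10 after 24 h chemical dosing of human skin primary co-culture (keratinocytes, foreskin fibroblasts). Gain or loss of signal relative to DMSO, bidirectional curve fit.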

Read-out in assay [10]: Matrix Metallopeptidase 1 (MMP1), MMP1 (gene 4312)
In words: BSK_hDFCGF_MMP1: BioMAP Diversity Plus: hDFCGF Assay for Matrix Metallopeptidase 1 (MMP1) Biomarker Activity (AID 2283064). The following applies: primary human foreskin fibroblasts; actives raise or lower the signal. In short, it runs like this:
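Primary human foreskin fibroblasts in the hDFCGF system were dosed with test chemical, and MMP1 was measured by ELISA 24 h later. Values come from bidirectional curve fitting against the DMSO baseline.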

Turning to `COP(=O)(OC)O/C(C)=C/C(=O)N(C)C`, the outcome in assay [1], in assay [2], in assay [3], in assay [4], in assay [5] and in [6] was inactive. In addition, the outcome in [7], in assay [8] and in [9] was inactive.
For `COC(=O)NS(=O)(=O)c1ccc(N)cc1`, the outcome in [1], in [2], in assay [4], in assay [5], in [10] and in assay [6] was inactive. The outcome in assay [7], in [8] and in assay [9] was inactive.
Regarding `CC1(C)C(C(=O)OC(C#N)c2cccc(Oc3ccccc3)c2)C1(C)C` (stereo unspecified), the AC50 in assay [1] was 8.2 µM (active); in [10], 3.02 µM (active). Besides, the result in [2], in assay [3], in assay [5], in [6], in assay [7] and in assay [8] was inactive. In addition, in [9], the outcome was inactive.
Turning to `CC(C)C1(C)N=C(c2ncccc2C(=O)O)NC1=O` (stereo unspecified), the outcome in [1], in assay [2], in assay [4], in assay [5], in assay [10] and in assay [6] was inactive. Moreover, the outcome in assay [7], in assay [8] and in [9] was inactive.
Turning to `COCC(=O)N(c1c(C)cccc1C)C(C)C(=O)OC` (stereo unspecified), the outcome in assay [1], in assay [2], in [4], in assay [5], in assay [10] and in assay [6] was inactive. The result in assay [7], in assay [8] and in [9] was inactive.
As for `CCC(C)n1c(=O)[nH]c(C)c(Br)c1=O` (stereo unspecified), the outcome in [1], in assay [2], in [3], in assay [4], in assay [5] and in [6] was inactive. For the same compound, the result in [7], in assay [8] and in [9] was inactive.
Regarding `CC1(C)C(C=C(Cl)Cl)C1C(=O)OC(C#N)c1cccc(Oc2ccccc2)c1` (stereo unspecified), the result in assay [1], in [2], in assay [3], in [5], in assay [6] and in assay [7] was inactive. For the same compound, the result in assay [8] and in assay [9] was inactive.
As to `O=C(O)c1c(Cl)ccc2cc(Cl)cnc12`, the outcome in [1], in assay [2], in assay [3], in [5], in assay [10] and in assay [6] was inactive. Moreover, the result in [7], in assay [8] and in assay [9] was inactive.
Consider `CO/N=C(/C1=NOCCO1)c1ccccc1Oc1ncnc(Oc2ccccc2Cl)c1F`, for which the AC50 in [1] was 26.7 µM (active); in assay [4], 8.26 µM (active); in assay [9] it was 7.33 µM (active). For the same compound, the outcome in assay [2], in assay [3], in assay [5], in [6], in assay [7] and in assay [8] was inactive.
With `CCCN(CC)CC1COC2(CCC(C(C)(C)C)CC2)O1` (stereo unspecified), the half-maximal activity concentration (AC50) was 5.6 µM (active) in assay [1], 0.602 µM (active) in assay [5] and 3.97 µM (active) in assay [9]. Besides, the result in assay [2], in assay [3], in [6], in assay [7] and in [8] was inactive.
On to `CCN(CC)c1nc(C)cc(OP(=S)(OC)OC)n1`, for which the AC50 is 20 µM (active) in [1], 14.6 µM (active) in assay [2], 27 µM (active) in assay [6] and 11.3 µM (active) in [7]. For the same compound, the outcome in [3], in assay [5], in [8] and in [9] was inactive.
On to `C=CCOC(=O)C(C)(C)OC(=O)c1cc(-n2c(=O)cc(C(F)(F)F)n(C)c2=O)ccc1Cl`, for which the result in assay [1], in assay [3], in assay [5], in [6] and in [8] was inactive. Besides, the AC50 in [2] is 1.88 µM (active); in assay [4] it was 30.3 µM (active); in assay [10], 3.97 µM (active); in assay [7] it was 3.51 µM (active); in assay [9] it was 6.34 µM (active).
Turning to `CC(C)Oc1cccc(NC(=O)c2ccccc2C(F)(F)F)c1`, the AC50 in assay [1] was 27.5 µM (active); in assay [3], 20 µM (active). The outcome in assay [2], in assay [5], in assay [10], in assay [6], in assay [7] and in assay [8] was inactive. The result in assay [9] was inactive.
With `CC1(C)CON(Cc2ccccc2Cl)C1=O`, the result in assay [1], in assay [2], in assay [3], in assay [5], in [6] and in [7] was inactive. In addition, the result in assay [8] and in assay [9] was inactive. Further, the AC50 in assay [10] is 20 µM (active).
For `CCCC(=NOCC)C1=C(O)CC(CC(C)SCC)CC1=O` (stereo unspecified), the result in [1], in [2], in assay [3], in [4], in [5] and in assay [6] was inactive. Further, the outcome in assay [7], in [8] and in [9] was inactive.
With `CCOc1nc(C(Cl)(Cl)Cl)ns1`, the result in assay [1], in assay [2], in [3], in [4], in assay [5] and in [6] was inactive. In addition, the result in assay [7], in assay [8] and in assay [9] was inactive.
With `CC(C)Nc1nc(Cl)nc(NC(C)C)n1`, the outcome in assay [1], in assay [2], in [3], in [5], in [10] and in assay [6] was inactive. For the same compound, the result in assay [7], in assay [8] and in assay [9] was inactive.
